According to PubChem BioAssay:

Assay: mitochondrial membrane potential change in A549 cells, profiling panel, cell-based, JC-1 fluorescence, basal, 24 h, 100 nL (AID 1138);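 note: A549 lung adenocarcinoma cells under basal conditions with no added stimulus; test concentration not given here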
Conditions: higher = more signal

Row | Structure (SMILES) | z-score
1 | CC(C)[Si](C#C[Si](C(C)C)(C(C)C)C(C)C)(O[C@H](C)c1cn(Cc2cccc(Cl)c2)nn1)C(C)C | 2.01
2 | CC(C)(C)OC(=O)CC[C@]1(C(=O)N2CCCCC2)N=C(c2ccc(OCCCO)cc2)O[C@H]1c1ccccc1CN=[N+]=[N-] | 2.94
3 | CCOC(=O)C[C@H]1[C@H](OC(=O)Cc2ccc3c(c2)OCO3)[C@@H](NC(=O)c2ccccc2)c2cc(OCCCO)ccc2N1C(=O)c1ccc2ccccc2n1 | 0.925
4 | CC(C)CCC[C@@H](C)[C@H]1CC[C@@]2(C)C3=C(CC[C@]12C)[C@@]1(C)CC[C@H](OC(=O)c2ccc(N)cc2)C(C)(C)C1CC3 (stereo not given in full) | 1.32
5 | C=CCC(OC(C)=O)[C@@H]1[C@@H](N(Cc2cccc3ccccc23)C(=O)c2ccc(C)cc2)c2cc(OCCCO)ccc2N1C(=O)c1ccc2ccccc2c1 (stereo not given in full) | 1.15
6 | COC(=O)C(CC#Cc1ccc2c(c1)[C@]1(C(=O)N2)[C@H](c2ccccc2OCCO)N2[C@H](c3ccccc3)[C@H](c3ccccc3)OC(=O)[C@H]2[C@@H]1C(=O)Nc1nc2ccccc2s1)C(=O)OC | -2.12
7 | C=CCOC(=O)[C@@H]1[C@H]2C(=O)O[C@H](c3ccccc3)[C@H](c3ccccc3)N2[C@H](c2ccc(OCCOC(=O)[C@@H]3C[C@@H]4C(=O)N5CCC[C@H]5C(=O)N4[C@@H]3c3cccc(OCCO)c3)cc2)[C@@]12C(=O)Nc1ccc(I)cc12 | -1.17
8 | COc1ccc(C(=O)Nc2ccc(CN3C(=O)[C@]4(O[C@H](CCn5cc([C@H](O)c6ccccc6)nn5)[C@@H]([Si](C)(C)c5ccc(OC)cc5)[C@@H]4C)c4ccccc43)cc2)cc1 | 0.496
9 | CN(C)C(=O)[C@@]1(CCC(=O)OC(C)(C)C)N=C(c2ccc(OCCCO)cc2)O[C@H]1c1ccccc1N=[N+]=[N-] | 1.15
10 | COCCOC(=O)N1C(=O)[C@@]2(c3cc(C#CCCO)ccc31)[C@H](C(=O)NC[C@H](O)c1ccccc1)[C@H]1C(=O)O[C@H](c3ccccc3)[C@H](c3ccccc3)N1[C@@H]2c1ccccc1OCCO | 0.358
11 | COc1ccc([Si](C)(C)[C@H]2[C@H](CCO)O[C@@]3(C(=O)N(Cc4cccc(N5CCOC5=O)c4)c4ccccc43)[C@@H]2C)cc1 | 0.00631
12 | CN(C)CCCC[C@@H]1NC(=O)[C@H]2C[C@@H](C(=O)NCCCCCCNC(=O)CS)[C@@H](c3ccc(O)cc3)N2C1=O | -0.685
13 | CC(C)=CCCC(C)=CC(O)C1C=CC2C(=O)N(c3ccccc3)C(=O)C2N1Nc1ccc([N+](=O)[O-])cc1 (stereo not given) | -0.78
14 | COC(=O)[C@@]1(Cc2ccc(OC)cc2)[C@H]2c3cc(C(=O)N(C)C)n(Cc4cc(F)c(F)c(F)c4)c3C[C@H]2CN1C(=O)c1ccccc1 | -0.787
15 | COCCOC(=O)N1C(=O)[C@@]2(c3cc(C#CCC(C(=O)OC)C(=O)OC)ccc31)[C@H](C(=O)N1CCCCCCC1)[C@H]1C(=O)O[C@H](c3ccccc3)[C@H](c3ccccc3)N1[C@@H]2c1ccc(O)cc1 | -0.909
16 | [N-]=[N+]=Nc1ccccc1[C@H]1OC(c2ccc(OCCCO)cc2)=N[C@@]1(Cc1ccccc1)C(=O)NCc1ccccc1 | 0.361
17 | COC(=O)C(CC#Cc1ccc2c(c1)[C@]1(C(=O)N2)[C@H](c2ccc(O)cc2)N2[C@H](c3ccccc3)[C@H](c3ccccc3)OC(=O)[C@H]2[C@@H]1C(N)=O)C(=O)OC | 1.42
18 | C=CCNC(=O)[C@H]1[C@@H]2C(=O)O[C@@H](c3ccccc3)[C@@H](c3ccccc3)N2[C@@H](c2ccc(OCCO)cc2)[C@]12C(=O)N(C(=O)OCCOC)c1ccc(C#CC3=CCCCC3)cc12 | -0.615

Row | Structure (SMILES) | z-score
19 | COC(=O)[C@@]1(Cc2ccccc2)[C@H]2c3cc(C(=O)N(C)C)n(Cc4ccccn4)c3C[C@H]2CN1C(=O)c1ccccc1 | -0.128
20 | O=C(Nc1cc(Br)ccc1C(=O)NCc1cccc(O)c1)c1ccccc1 | 0.252
21 | NCCCCCCNC(=O)[C@H]1C[C@H]2C(=O)N3CCC[C@H]3C(=O)N2[C@H]1c1ccc(O)cc1 | -0.712
22 | C#CCNS(=O)(=O)N(C)C | 0.497
23 | CCCC=C(CCC)[C@@H](NS(=O)(=O)CC)c1ccccc1 | -1.72
24 | CN(C)CCCCCCNC(=O)[C@@H]1C[C@@H]2C(=O)NCC(=O)N2[C@@H]1c1ccc(O)cc1 | -0.736
25 | NC(=O)NCC#Cc1ccc2c(c1)[C@]1(C(=O)N2)[C@H](c2ccc(O)cc2)N2[C@H](c3ccccc3)[C@H](c3ccccc3)OC(=O)[C@H]2[C@@H]1C(N)=O | -0.65
26 | COCCCNC(=O)[C@@]1(C)c2ccccc2C(=O)N(c2ccc(C)cn2)[C@H]1c1ccc(CO)cc1 | -0.9
27 | COCCCNC(=O)[C@]1(Cc2ccccc2)N=C(c2ccc(OCCCO)cc2)O[C@@H]1c1ccccc1N=[N+]=[N-] | -0.141
28 | CCCC=C(CCC)[C@@H](NC(=O)Cc1ccccc1)c1ccc(C(=O)OC)cc1 | -0.298
29 | COc1ccc([Si](C)(C)[C@@H]2[C@@H](CCO)O[C@]3(C(=O)N(Cc4ccccc4)c4ccc(N5CCCCC5=O)cc43)[C@H]2C)cc1 | -0.167
30 | COc1ccc(CCNC(=O)[C@@H]2c3ccccc3C(=O)N(Cc3ccccc3)[C@H]2c2ccc(CO)cc2)cc1 | 1.77
31 | O=C(CS)NCCCCCNC(=O)[C@@H]1C[C@@H]2C(=O)N3CCC[C@H]3C(=O)N2[C@@H]1c1ccc(O)cc1 | 0.605
32 | COC(=O)[C@]1(Cc2ccccc2CN=[N+]=[N-])N=C(c2ccc(OCCCO)cc2)O[C@@H]1c1ccccc1 | -0.0525
33 | COc1ccc([Si](C)(C)[C@@H]2[C@@H](CC(=O)N(CCO)Cc3ccccc3)O[C@]3(C(=O)N(Cc4ccc(N5CCOC5=O)cc4)c4ccccc43)[C@H]2C)cc1 | -0.147
34 | [N-]=[N+]=NCc1ccccc1C[C@]1(C(=O)NCCN2CCOCC2)N=C(c2ccc(OCCCO)cc2)O[C@H]1c1ccccc1 | 1.02
35 | COC(=O)[C@H]1N=C(c2ccc(OCCCO)cc2)O[C@H]1c1ccccc1CN=[N+]=[N-] | 0.758
